The other results are listed elsewhere or left out. The source made the active and inactive calls. Calls follow the shape of the full dose curve.
These compounds were tested against DNA polymerase beta (Homo sapiens) (UniProt P06746) (assay: Inhibitors of DNA Polymerase Beta: Hit validation). Details: Pol beta primer extension/strand displacement, fluorescence kinetic.
Source text: The base excision repair system in human cells is a target for therapeutic modulation of the response to irradiation treatment and DNA-damaging drugs. A key enzyme in this system is the bi-functional DNA polymerase known as DNA polymerase Beta (Pol Beta). The following is a homogeneous kinetic assay to study the primer extension and strand-displacement reaction catalyzed by pol beta.
A stepwise description of the 1536-well assay is shown in next Table. Three microliters of reagents (buffer in column 3 and 4 as negative control and 10 nM Pol beta in columns 1, 2, and 5-48) was dispensed into 1,536-well black solid-bottomed plate. Compounds (23 nL) were transferred via Kalypsys pin tool equipped with 1536-pin array (10 nL slotted pins, V&P Scientific, San Diego, CA). The plates were incubated for 15 min at room temperature, and 1 uL substrate (50 nM final concentration) were added to start the reaction and immediately read at 0 min read on Viewlux reader. The plate were further incubated for 10 min at room temperature, and then read on Viewlux again. Throughout the screen, reagent bottle and all liquid lines were chilled and made light-tight to minimize reagent degradation. All screening operations were performed on a fully integrated robotic system (Kalypsys, San Diego, CA) containing one RX-130 and two RX-90 anthropomorphic robotic arms (Staubli, Duncan, SC). Library plates were screened starting from the lowest and proceeding to the highest concentration, and a double-dipping step of the highest concentration was required to access higher concentrations of compounds. Vehicle-only plates, with DMSO being pin-transferred to the entire column 5-48 compound area, were inserted uniformly at the beginning and the end of each library in order to monitor for and record any shifts in the background, which can be affected by reagent dispensers or loss in enzyme activity overtime. Screening data were corrected, normalized, and concentration-effect relationships were derived by using publicly-available curve fitting algorithms developed in-house (http://ncgc.nih.gov/pub/openhts). A four parameter Hill equation was fitted to the concentration-response data by minimizing the residual error between the modeled and observed responses.
Potency is read from the fitted curve at half-maximal effect.

SMILES	Potency
Cc1ccc2nc(-c3ccncc3)cc(C(=O)Nc3ccc(OC(F)F)cc3)c2c1	35.5 µM (active)
Cc1c(CC(=O)N2CCN(C(=O)C3COc4ccccc4O3)CC2)c(=O)oc2c(O)c(O)ccc12 (configuration not stated)	2.24 µM (active)
Cc1c(CCC(=O)O)c(=O)oc2c(C)c(OCc3ccccc3Cl)ccc12	12.6 µM (active)
COc1ccc(Cc2nnc(NC(=O)Cc3cccs3)s2)cc1	6.31 µM (active)
COc1cc([C@H](Cc2ccccc2)NC(C)=O)oc(=O)c1	28.2 µM (active)
O=C(Nc1ccc(S(=O)(=O)Nc2nccs2)cc1)c1cc(-c2ccncc2)nc2ccccc12	25.1 µM (active)
Cc1ccc(C(=O)Oc2coc(CSc3nnc(NC(=O)c4cccs4)s3)cc2=O)cc1C	31.6 µM (active)

Source: PubChem BioAssay AID540280 (National Center for Advancing Translational Sciences (NCATS), 2011)
